# Source: PubChem (several laboratories)
# Hits are enriched below; roughly 4.6% of the tested compounds scored in any of these assays.
# HIF-2a inh: HIF-2a reporter inhibitors, primary screen, luminescence, 786-0 RCC cells; actives 0.72% (n = 360,000); 786-0 RCC cells HIF-2a reporter, luciferase luminescence, overnight; inhibition, % at 18.8 µM;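 active means inhibition of the luminescence signal of 40% or more relative to plate controls, in a single-dose primary screen at 18.75 µM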
# CF NFkB inh: inhibitors of PAF-induced NF-kB signaling, primary screen, cell-based, GFP fluorescence, uHTS; KKLEB NF-kB-GFP reporter, GFP fluorescence overnight; inhibition, % at 5 µM; actives 0.86% (n = 360,000);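 active means at least 50% inhibition at 5 µM, scaled per plate between neutral and stimulator controls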;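 further: PAF is a Pseudomonas aeruginosa culture filtrate used as stimulus; plate controls were PAF-stimulated DMSO wells for no effect and unstimulated DMSO wells for full effect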
# Mdm2 MdmX PPI: inhibitors of human Mdm2-MdmX association, primary screen, cell-based, luminescence, split luciferase, SaOS-2, uHTS; Protein Mdm4 (Homo sapiens) + E3 ubiquitin-protein ligase Mdm2 (Homo sapiens), …; SaOS-2 split-luciferase Mdm2/MdmX complementation; inhibition, % at 8 µM; actives 3% (n = 330,000); AID 485346, 2010;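 active means inhibition of at least 50% at 8 µM in the primary screen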
# Target sequence (O15151 whole entry, looked up): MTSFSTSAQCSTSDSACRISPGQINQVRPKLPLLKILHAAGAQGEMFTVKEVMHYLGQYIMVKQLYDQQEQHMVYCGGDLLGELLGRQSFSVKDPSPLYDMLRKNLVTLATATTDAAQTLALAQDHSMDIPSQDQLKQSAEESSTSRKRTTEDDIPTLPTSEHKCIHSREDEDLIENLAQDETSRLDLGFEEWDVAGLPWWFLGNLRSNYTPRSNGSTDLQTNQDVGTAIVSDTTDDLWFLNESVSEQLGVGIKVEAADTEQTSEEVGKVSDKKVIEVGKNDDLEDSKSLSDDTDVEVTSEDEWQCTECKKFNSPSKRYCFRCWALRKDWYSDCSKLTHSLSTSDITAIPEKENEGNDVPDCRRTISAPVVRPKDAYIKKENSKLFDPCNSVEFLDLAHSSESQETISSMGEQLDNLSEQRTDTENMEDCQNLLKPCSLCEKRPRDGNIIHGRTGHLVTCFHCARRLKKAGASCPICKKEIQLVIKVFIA
# Target sequence (Q00987 whole entry, looked up): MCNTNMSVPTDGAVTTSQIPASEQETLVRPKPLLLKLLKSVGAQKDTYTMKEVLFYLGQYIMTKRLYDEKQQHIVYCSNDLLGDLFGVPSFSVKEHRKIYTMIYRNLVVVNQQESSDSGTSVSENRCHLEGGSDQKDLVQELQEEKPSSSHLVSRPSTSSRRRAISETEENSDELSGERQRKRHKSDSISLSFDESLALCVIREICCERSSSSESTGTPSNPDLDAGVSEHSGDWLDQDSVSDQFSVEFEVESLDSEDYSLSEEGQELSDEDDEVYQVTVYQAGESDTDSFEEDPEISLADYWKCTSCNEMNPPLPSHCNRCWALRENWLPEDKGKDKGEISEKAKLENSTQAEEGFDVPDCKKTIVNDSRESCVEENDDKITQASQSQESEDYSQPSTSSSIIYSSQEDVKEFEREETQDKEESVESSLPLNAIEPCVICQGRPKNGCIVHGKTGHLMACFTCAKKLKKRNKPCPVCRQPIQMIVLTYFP
# ABHD5 PLIN5 PPI: ABHD5-PLIN5 interaction inhibitors, primary screen, cell lysate, split luciferase complementation, luminescence. Perilipin-5 (Homo sapiens) + 1-acylglycerol-3-phosphate O-acyltransferase ABHD5 (Homo …. AID 602281, 2012. Split G. princeps luciferase complementation, 4 h. actives 0.78% (n = 360,000). inhibition, % at 4 µM;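 active means inhibition above the mean inhibition across every tested compound plus 3 SD, cut at about 22% in these data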;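 further: 0% = DMSO only wells and the 100% control is not disclosed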
# KKLEB tox: cytotoxicity in KKLEB CF airway cells, primary screen, cytotoxicity control for CF NF-kB inhibitor project, cell-based, uHTS, fluorescence assay plates; KKLEB CF airway cells viability, ATPlite luminescence, overnight; stronger effect = lower value; cells stimulated with P. aeruginosa culture filtrate; activity change (cytotoxicity), % at 5 µM; actives 0.36% (n = 360,000); AID 602141, 2011;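 active means corrected activity change at or below -50% at 5 µM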
# Peg3 prom inh: Peg3 promoter-driven luciferase inhibitors, primary screen, cell-based, HeLa, luciferase luminescence; HeLa PEG-Prom luciferase reporter, overnight; inhibition, % at 20 µM; actives 1.7% (n = 360,000); AID 588405, 2011;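 active means inhibition of at least 50% at 20 µM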
# Mdm2 MdmX conf-1: Mdm2-MdmX complex disruptors, retested hits, confirmation, luminescence, single concentration. shares compounds with Mdm2 MdmX PPI. Mdm2-MdmX binding, luminescent assay. inhibition, % at 8 µM. actives 55% (n = 10,000)
# FLuc counter: full-length luciferase signal inhibition, confirmation, counter-screen for Mdm2/MdmX interaction inhibitor project, cell-based, single concentration, SaOS-2 | shares compounds with Mdm2 MdmX PPI | SaOS-2 full-length luciferase counterscreen, luminescence | inhibition, % at 8 µM | actives 77% (n = 6,200) | AID 504607, 2011;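 active means mean inhibition at 8 µM reaching about 37%, which flags the compound as non-specific, limit read from the data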;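 further: p53-null SaOS-2 cells with luciferase driven by a doxycycline-inducible promoter; compound on cells about two nights before reading with doxycycline added after day one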
# CF NFkB conf: inhibitors of PAF-induced NF-kB signaling, retest, confirmation, cell-based, GFP fluorescence, single concentration; shares compounds with CF NFkB inh; KKLEB CF airway cells, overnight; inhibition, % at 5 µM; actives 64% (n = 1,300);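 further: stimulus PAF is a Pseudomonas aeruginosa filtrate and not platelet activating factor; plate controls were DMSO wells with stimulus for no effect and unstimulated DMSO wells for full effect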
# Mdm2 MdmX conf-2: retested Mdm2-MdmX interaction blockers, confirmation, cell-based, luminescence, single concentration, set 2; inhibition, % at 8 µM; actives 99% (n = 740); SaOS-2 split-luciferase Mdm2/MdmX complementation; shares compounds with HIF-2a inh;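 active means mean inhibition of the luminescence signal across two replicates at or above 26 percent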
# HIF-2a inh conf: HIF-2a reporter inhibitor retest, confirmation, luminescence, 786-0 RCC cells | AID 651580, 2012 | HIF-2a luciferase reporter luminescence, overnight | actives 56% (n = 1,800) | shares compounds with HIF-2a inh | inhibition, % at 18.8 µM;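 active means mean inhibition across four replicates of at least 40 percent at the single tested concentration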
# HIF-1a cs: HIF-1a luciferase reporter signal reduction – MiaPaCa-2 cells, single concentration, counter-screen for HIF-2a inhibitor project, confirmation; MiaPaCa-2 HIF-1a luciferase reporter, desferoxamine, overnight; actives 72% (n = 1,800); inhibition, % at 18.8 µM; shares compounds with HIF-2a inh;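 active means mean inhibition of the reporter signal across four replicates at the single tested dose of 50% or more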
# Numbers without * were called inactive; . = no result given. Unless noted, no stated cut-off is given here; in the data, active means inhibition above about 40%; inactive means the rest.
SMILES,HIF-2a inh,CF NFkB inh,Mdm2 MdmX PPI,ABHD5 PLIN5 PPI,KKLEB tox,Peg3 prom inh,Mdm2 MdmX conf-1,FLuc counter,Mdm2 MdmX conf-2,HIF-2a inh conf,HIF-1a cs,others
CCC[C@@H](CNC)NC[C@H](Cc1ccccc1)NCCCCc1ccccc1,-2,5,97*,4,-16,99*,83*,55*,103*,.,.,
CC(=O)C[C@H](O)CC(=O)[C@H]1OC(=O)CC/C=C\Cc2ccccc21,12,8,-7,4,-4,-5,.,.,.,.,.,
CCOc1cc(CNCCc2ccc(S(N)(=O)=O)cc2)ccc1OCc1ccc(Cl)cc1,86*,-7,100*,28*,-45,108*,68*,65*,.,3,102*,
C[C@@H]1[C@@H](Sc2ccccc2)CC(=O)O[C@@H]1c1ccc(-c2ccccc2)cc1,98*,62*,97*,7,-48,97*,63*,51*,103*,6,101*,CF NFkB conf=-74
Cc1cccc(NC(=O)CSc2nnc(-c3ccco3)c(-c3ccco3)n2)c1C,0,12,-20,10,-1,-5,.,.,.,.,.,
CC(C)N(C(=O)CSc1nc2ccccc2n1-c1ccccc1)C(C)C,-4,6,17,-8,-21,17,.,.,.,.,.,
CCC(CC)C(=O)N(C)c1c(C)nc2c(OCc3ccc(OC(F)F)cc3)cccn12,-8,-24,.,1,-12,23,.,.,.,.,.,
COC(=O)c1ccccc1NC1=C/C(=N\S(=O)(=O)c2cccs2)c2ccccc2C1=O,-28,83*,100*,-12,-72*,86*,79*,58*,96*,.,.,
Cn1nnnc1Sc1ncnc2scc(-c3ccc(-c4ccccc4)cc3)c12,46*,88*,100*,4,-63*,101*,23,.,.,-26,101*,
COc1cccc(NC(=O)Nc2nc(-c3ccc(OC)c(OC)c3)cs2)c1,-122,109*,96*,-7,-100*,105*,98*,52*,103*,.,.,
COc1ccc(-c2cc3c(=O)n(CC(=O)NCCCN4CCC(N5CCCCC5)CC4)nc(C)n3n2)cc1,1,-10,99*,9,18,6,100*,46*,73*,.,.,
COc1ccc(CCN(C)C(=O)CN2C(=O)NC3(CCCc4ccccc43)C2=O)cc1OC (stereo not drawn),6,23,12,1,-15,1,.,.,.,.,.,
CN1CCC(NCCC(c2ccc(F)cc2)c2ccc(Cl)cc2)CC1 (stereo not drawn),2,8,100*,8,-4,94*,98*,59*,103*,.,.,
CCC1CCCCN1CCCNC(=O)C1CCN(Cc2nc(-c3ccc(Cl)cc3)oc2C)CC1 (stereo not drawn),16,8,98*,1,-17,80*,96*,60*,102*,.,.,
COc1cc(NC(=O)c2ccccc2Cl)ccc1NC(=O)c1cccs1,-269,-12,-78,-3,4,-274,.,.,.,.,.,
CNC[C@@H](Cc1ccccc1)NC[C@@H](CC1CCCCC1)NCCCc1ccccc1,85*,85*,98*,13,-96*,99*,100*,52*,103*,0,106*,
CCOC(=O)c1cnc(-n2nc(C)cc2C)nc1Nc1ccc(C)cc1,-3,8,.,3,-8,16,.,.,.,.,.,
Cc1ccc(S(=O)(=O)N(C)CC(=O)N(C)CCOc2ccccc2)cc1,9,10,.,5,5,-2,.,.,.,.,.,
C=CCNC(=O)c1c(Cl)cnn1-c1ccc(C)cc1,-245,-1,-76,-2,4,-250,.,.,.,.,.,
OC(CCCN1CCCCC1)(c1ccccc1)c1ccc(C(F)(F)F)cc1 (stereo not drawn),0,10,.,5,-4,6,.,.,.,.,.,
Nc1ncnc2c1c(-c1ccc(Oc3ccccc3)cc1)cn2C1CCCC1,67*,53*,85*,-6,-10,71*,53*,42*,.,55*,65*,CF NFkB conf=81*
O=c1c2ccccc2cnn1CCOc1ccccc1,54*,-27,60*,-4,3,44,69*,65*,.,64*,71*,
Cc1ccc(NC(=O)c2cc(S(=O)(=O)N3CCCCC3)ccc2N2CCOCC2)c(C)c1,14,-5,.,-1,-7,12,.,.,.,.,.,
CCN(CC)c1ccc(N=Cc2ccc(N(CC)CC)cc2O)cc1,-6,7,15,10,-11,-1,.,.,.,.,.,
CCSc1nccc(-c2nn(-c3ccc(C)cc3)ccc2=O)n1,15,5,38,-6,-5,40,.,.,.,.,.,
